According to PubChem BioAssay (EPA / NIEHS):
Records with an inconclusive call do not appear. The source holds several records for some structures; these can differ, active in one and inactive in another. The source made the active and inactive calls. The calls were made as follows, unless noted: active = hit-call score of the fitted dose curve at least 0.9, where 1 is the maximum; inactive = score below 0.9.

Experiments:
[1] = read-out: Monokine induced gamma interferon (MIG), CXCL9 (gene 4283); experiment: BSK_KF3CT_MIG: BioMAP Diversity Plus: KF3CT Assay for Monokine induced gamma interferon (MIG) Biomarker Activity (AID 2284248); conditions: primary human keratinocytes with fibroblasts
Summary of the method: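 MIG in dosed human skin co-cultures was measured by ELISA at 24 h, relative to DMSO.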

[2] = read-out: Collagen I, COL1A1 (gene 1277); experiment: BSK_hDFCGF_CollagenI: BioMAP Diversity Plus: hDFCGF Assay for Collagen I Biomarker Activity (AID 2284250); conditions: primary human foreskin fibroblasts
Summary of the method: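 Readout: Collagen I by ELISA after 24 h compound treatment of primary human foreskin fibroblasts. Endpoint analysed for increases relative to DMSO; total protein by SRB in parallel wells flagged cytotoxicity.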

[3] = read-out: Interferon-inducible T-cell alpha chemoattractant (ITAC), CXCL11 (gene 6373); experiment: BSK_hDFCGF_ITAC: BioMAP Diversity Plus: hDFCGF Assay for Interferon-inducible T-cell alpha chemoattractant (ITAC) Biomarker Activity (AID 2284251); conditions: primary human foreskin fibroblasts
Summary of the method: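 I-TAC levels were read by ELISA on human dermal foreskin fibroblast primary cultures 24 h after dosing, analysed against DMSO in the positive direction. Cytotoxicity was assessed alongside by sulforhodamine B total-protein staining.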

[4] = read-out: Plasminogen activator inhibitor-1 (PAI1), SERPINE1 (gene 5054); experiment: BSK_KF3CT_PAI1: BioMAP Diversity Plus: KF3CT Assay for Plasminogen activator inhibitor-1 (PAI1) Biomarker Activity (AID 2284252); conditions: primary human keratinocytes with fibroblasts
Summary of the method: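 In this co-culture of primary human keratinocytes and foreskin fibroblasts, PAI-1 was measured by ELISA at 24 h and fitted upward from DMSO.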

[5] = read-out: Interleukin-8 (IL8), CXCL8 (gene 3576); experiment: BSK_KF3CT_IL8: BioMAP Diversity Plus: KF3CT Assay for Interleukin-8 (IL8) Biomarker Activity (AID 2284254); conditions: primary human keratinocytes with fibroblasts
Summary of the method: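 Using parallel SRB-stained cultures to flag overt toxicity, the study quantified IL-8 by ELISA in human keratinocyte–foreskin fibroblast co-cultures 24 h after dosing, with DMSO as negative control and baseline.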

[6] = read-out: Collagen III, COL3A1 (gene 1281); experiment: BSK_MyoF_CollagenIII: BioMAP Diversity Plus: MyoF Assay for Collagen III Biomarker Activity (AID 2284239); conditions: primary human lung fibroblasts
Summary of the method: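 Multiplexed cell assay in lung fibroblasts, harvested at 24 h post-dose. Collagen III detected by ELISA, with positive-direction fitting relative to DMSO vehicle.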

[7] = read-out: Interleukin 17F (IL17F), IL17F (gene 112744); experiment: BSK_BT_xIL17F: BioMAP Diversity Plus: BT Assay for Interleukin 17F (IL17F) Biomarker Activity (AID 2284243); conditions: primary human B cells with PBMC
Summary of the method: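 Luminex readout of IL-17F secretion, 24 h; cells: human B cells with PBMC; positive-direction analysis, DMSO control.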

[8] = read-out: Actin alpha 1 (ACTA1), ACTA1 (gene 58); experiment: BSK_MyoF_ACTA1: BioMAP Diversity Plus: MyoF Assay for Actin alpha 1 (ACTA1) Biomarker Activity (AID 2284244); conditions: primary human lung fibroblasts
Summary of the method: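 MyoF fibroblast system (human lung); a-SMA quantified via ELISA at 24 h; DMSO-normalised, gain-of-signal endpoint.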

[9] = read-out: Interleukin 2 (IL2), IL2 (gene 3558); experiment: BSK_BT_xIL2: BioMAP Diversity Plus: BT Assay for Interleukin 2 (IL2) Biomarker Activity (AID 2284245); conditions: primary human B cells with PBMC
Summary of the method: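 Co-cultures of primary human B cells and PBMC are treated with chemical and sampled at 24 h. IL-2 secretion is quantified by Luminex xMAP, with DMSO-treated wells as baseline.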

[10] = read-out: Basic fibroblast growth factor (bFGF), FGF2 (gene 2247); experiment: BSK_MyoF_bFGF: BioMAP Diversity Plus: MyoF Assay for Basic fibroblast growth factor (bFGF) Biomarker Activity (AID 2284246); conditions: primary human lung fibroblasts
Summary of the method: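 Fibroblasts from human lung, 24 h dosing. bFGF by ELISA; gain of signal over DMSO.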

[11] = read-out: Collagen IV, COL4A1 (gene 1282); experiment: BSK_MyoF_CollagenIV: BioMAP Diversity Plus: MyoF Assay for Collagen IV Biomarker Activity (AID 2284247); conditions: primary human lung fibroblasts
Summary of the method: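 Lung fibroblasts (human primary) treated with chemicals were assayed after 24 h for Collagen IV using an ELISA, with DMSO serving as negative control and baseline for a positive-direction fit.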

[12] = read-out: Plasminogen activator inhibitor-1 (PAI1), SERPINE1 (gene 5054); experiment: BSK_MyoF_PAI1: BioMAP Diversity Plus: MyoF Assay for Plasminogen activator inhibitor-1 (PAI1) Biomarker Activity (AID 2284256); conditions: primary human lung fibroblasts
Summary of the method: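 In this multiplexed primary-cell system, fibroblasts from human lung received compound for 24 h before ELISA detection of PAI-1; overt toxicity was checked by SRB (0.1%, TCA-fixed, 560 nm) in parallel wells.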

[13] = read-out: Interleukin-8 (IL8), CXCL8 (gene 3576); experiment: BSK_MyoF_IL8: BioMAP Diversity Plus: MyoF Assay for Interleukin-8 (IL8) Biomarker Activity (AID 2284261); conditions: primary human lung fibroblasts
Summary of the method: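 DMSO-normalised, upward-fitted IL-8 ELISA signal; human lung fibroblasts, 24 h chemical treatment.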

[14] = CCTE_Mundy_HCI_Cortical_NOG_NeuronCount: CCTE's Neurite Outgrowth Assay in rat cortical cells for Neuron Count, Mundy Lab (AID 2284236; active = hit-call score of the fitted dose curve at least 0.9, where 1 is the maximum;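 also: neurons counted by imaging betaIII-tubulin and Hoechst stained cortical cells; cells exposed to compound for about 48 hours before fixation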)
Summary of the method: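 Read-out: neuron number by high-content imaging of betaIII-tubulin (Alexa Fluor-488) and Hoechst-labelled rat primary cortical cells.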

[15] = CCTE_Mundy_HCI_Cortical_NOG_BPCount: CCTE's Neurite Outgrowth Assay in rat cortical cells for Branch Point Count, Mundy Lab (AID 2284237)
Summary of the method: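 Measured 50.33 h after dosing, this morphology endpoint uses rat primary cortical cultures labelled for betaIII-tubulin. Branch points are quantified by high-content imaging, with DMSO as negative control and baseline.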

[16] = CCTE_Mundy_HCI_hNP1_Casp3_7: CCTE's Caspase-Glo 3/7 Assay in human neuroprogenitor cells for Apoptosis, Mundy Lab (AID 2284240)
Summary of the method: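 Apoptosis is scored by activated caspase-3/7 luminescence in WA09-derived neural progenitor cells, measured 26.5 h after chemical dosing. Values represent gain of signal relative to DMSO vehicle.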

[17] = TAMU_PeakParms_SingleDonor1434_QT: Texas A&M University (TAMU) 1.5-hr Human Induced Pluripotent Stem Cell (iPSC)-derived Cardiomyocytes Calcium (Ca+2) Flux Assay for Cardiotoxicity: QT (decay-rise ratio) (AID 2284235; active = hit-call score of the fitted dose curve at least 0.9, where 1 is the maximum)
Summary of the method: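 Decay/rise ratio of calcium-flux fluorescence scored after 90 min exposure (37C) of donor 1434 iPSC cardiomyocytes to 0.2–100 uM (0.5% DMSO). Beat-cessation and severe-notch points removed; POD is EC05, a 5% rise over DMSO.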

[18] = CCTE_Mundy_HCI_hNP1_CellTiter: CCTE's Cell Titer-Glo 2 Assay in human neuroprogenitor cells for Viability, Mundy Lab (AID 2284241; active = hit-call score of the fitted dose curve at least 0.9, where 1 is the maximum)
Summary of the method: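 Human neural progenitor cells (hNP1, WA09-derived) were plated on poly-L-ornithine/laminin and grown 40 to 44 hours at 37 °C, 5% CO2 before chemical addition. Twenty-four hours later, ATP was measured by CellTiter-Glo luminescence; loss of signal versus DMSO indicates reduced viability.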

[19] = TAMU_HCS_1.5hr_SingleDonor1434_Cytotoxicity: Cytotoxicity Assessment using High-content Screening (HCS) Fluorescent Imaging for the Texas A&M University (TAMU) 1.5-hr Human Induced Pluripotent Stem Cell (iPSC)-derived Cardiotoxicity Assay (AID 2284234; active = hit-call score of the fitted dose curve at least 0.9, where 1 is the maximum)
Summary of the method: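 Nuclear counts from Hoechst 33342 imaging define cytotoxicity here, with EC10 (10% cell-count loss relative to DMSO) as point of departure. iPSC cardiomyocytes received 0.2-100 uM test chemical in 0.5% DMSO for 1.5 h at 37 C.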

Measured: AC50

CCO[Si](C)(OCC)OCC
inactive: [1] | [2] | [3] | [4] | [5]

C=C[Si](OC(C)=O)(OC(C)=O)OC(C)=O
inactive: [1] | [2] | [3] | [4] | [5]

COc1ccc2nc(N)sc2c1
inactive: [6] | [7] | [8] | [9] | [10] | [11] | [12] | [13]

CC1OC1C1CCC2(C)OC2C1 (centres undefined)
inactive: [6] | [7] | [8] | [9] | [10] | [11] | [12] | [13]

COCc1c(C(C)C)nc(C(C)C)c(/C=C/[C@@H](O)C[C@@H](O)CC(=O)O)c1-c1ccc(F)cc1
inactive: [10] | [11]
active: [6] 0.867 µM | [7] 0.57 µM | [8] 0.0484 µM | [9] 0.58 µM | [12] 0.15 µM

CC1(C)S[C@@H]2[C@H](NC(=O)COc3ccccc3)C(=O)N2[C@H]1C(=O)O
inactive: [14] | [15] | [16]

C=CCOCC(O)CCl (centres undefined)
inactive: [6] | [7] | [8] | [9] | [10] | [11] | [12] | [13]

C=CC(=O)OCC(Br)CBr (centres undefined)
inactive: [13]
active: [6] 32.7 µM | [7] 15.4 µM | [8] 20 µM | [9] 24.5 µM | [10] 37.5 µM | [11] 3.97 µM | [12] 7.93 µM

O=C1CCCN1CCO
inactive: [1] | [2] | [3] | [4] | [5]

O=C(O)CCCC[C@@H]1SC[C@@H]2NC(=O)N[C@@H]21
inactive: [17]

N[C@H]1C(O)O[C@H](CO)[C@H](O)[C@@H]1O (some centres undefined)
inactive: [15] | [16] | [18]

O=c1c2ccccc2oc2ccccc12
inactive: [6] | [8] | [9] | [10] | [11] | [12] | [13]
active: [7] 3.97 µM

S=C(NC1CCCCC1)NC1CCCCC1
inactive: [6] | [7] | [8] | [10] | [11] | [12] | [13]
active: [9] 27.6 µM

C=CC=CC=CCCCCC
active: [7] 7.28 µM
inactive: [6] | [8] | [9] | [10] | [11] | [12] | [13]

CCO[Si](CCCN=C=O)(OCC)OCC
inactive: [6] | [7] | [8] | [9] | [10] | [11] | [12] | [13]

O=C(Nc1ccccc1SSc1ccccc1NC(=O)c1ccccc1)c1ccccc1
active: [7] 9.15 µM
inactive: [6] | [8] | [10] | [11] | [12] | [13]

C#CC1(O)CC[C@H]2[C@@H]3CCC4=CCCC[C@@H]4[C@H]3CC[C@@]21C (some centres undefined)
inactive: [11]
active: [6] 31.8 µM | [7] 28.6 µM | [8] 32.2 µM | [9] 31.6 µM | [10] 33 µM | [12] 32 µM | [13] 30.4 µM

N#[N+]c1ccc2c(S(=O)(=O)[O-])cccc2c1O
inactive: [6] | [7] | [8] | [9] | [10] | [11] | [12] | [13]

O=C(c1ccc(O)cc1)c1ccc(O)cc1O
inactive: [1] | [2] | [3] | [4] | [5]

c1ccc2c(c1)ccc1ncccc12
active: [7] 20 µM
inactive: [6] | [8] | [9] | [10] | [11] | [12] | [13]

c1ccc2c(c1)ccc1cc3c(ccc4ccccc43)cc12
active: [9] 0.0436 µM
inactive: [19] | [6] | [7] | [8] | [9] | [10] | [11] | [12] | [13]
